Bioassay records from PubChem BioAssay.
In the library only some 21% were active in any assay of this set; here they are far more common.
Pf growth 96h – P. falciparum growth inhibition at 96 hours; P. falciparum luciferase reporter growth, 96 h; Potency, µM (top dose mostly 28.7 µM), most hits filed as inhibitors; hit rate 6.9% among 320,000; AID 504834; active = well fitted inhibition curve with a large enough effect; inconclusive = small, poorly fitted or top-dose-only effect, or another doubt; inactive = no such curve, though single readings can be large or run the other way
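Erythrocytes infected with luciferase-expressing P. falciparum were dispensed at 2% hematocrit and 0.05% parasitemia (final), then incubated with compounds 96 hours at 37 C in 5% CO2. Luminescence after detection reagent addition reported growth.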
SARS PLP yeast – blocks SARS-CoV papain-like protease in a yeast assay. hit rate 0.19% among 330,000. AID 485353. S. cerevisiae expressing SARS-CoV PLpro, growth rescue. Potency, µM (doses to about 32.9 µM), most hits filed as activators; also: nearly all actives have a fitted effect of over 55% in size
Pf growth 48h – P. falciparum growth inhibition at 48 hours (one generation); hit rate 5.9% among 310,000; AID 504832; Potency, µM (titrated, usually from 28.7 µM), usual class: inhibitors; P. falciparum luciferase growth in erythrocytes, 48 h; active = well fitted inhibition curve with a large enough effect; inconclusive = small, poorly fitted or top-dose-only effect, or another doubt; inactive = no such curve, though single readings can be large or run the other way
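Firefly luciferase activity from engineered P. falciparum reports growth; inhibitors lower the luminescent signal. Cultures contained 2% hematocrit erythrocytes at 0.1% final parasitemia.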
Cycloheximide cs – affects cycloheximide protein synthesis inhibition readout, counter-screen; cell reporter, cycloheximide protein synthesis inhibition counterscreen; max response, %; hit rate 12% among 300,000; in the data active = max response mostly above about 13%, no sharp cut-off; inactive = mostly below about 14%; also: read at 38.3 µM for the half of the compounds with a filed dose
NS1 function inh – blocks influenza NS1 protein function. Potency, µM (titrated, usually from 46.1 µM). hit rate 0.4% among 270,000; also: actives are rising curves; nearly all actives have a fitted effect of over 50% in size
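Recovery from NS1-induced slow growth read by OD600 in budding yeast switched to galactose assay medium (pH 6.0, -URA) at 1:100 dilution. Compound 23 nl per well; the matching strain lacking NS1 serves as control.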
Shiga inhibitor – blocks Shiga toxin action in Vero cells. hit rate 9.2% among 290,000. AID 2315. Vero cells, Shiga toxin protein synthesis inhibition reporter. inhibition, % at 38.7 µM; in the data active = inhibition mostly above about 28%, no sharp cut-off; inactive = mostly below about 43%
Of the large screens only hits and unclear results are named; the others gave an inactive call. Unless noted, calls follow the shape of the full dose curve.

COC(=O)c1cc(CNC(=O)c2ccc(S(=O)(=O)N(C)c3ccccc3)cc2)ccc1OC	Pf growth 96h 11.7µM, Pf growth 48h 3.7µM (no result: Cycloheximide cs, NS1 function inh, Shiga inhibitor)
COc1ccc(C)cc1S(=O)(=O)N1c2ccccc2CC1C (configuration not stated)	Pf growth 48h inconclusive (no result: Pf growth 96h)
CN(Cc1nc2ccccc2c(=O)[nH]1)Cc1nc2ccsc2c(=O)[nH]1	Pf growth 96h inconclusive, Pf growth 48h inconclusive (no result: NS1 function inh)
O=C(NCCn1cccn1)c1ccc(OC2CCN(CCc3ccccc3)CC2)cc1	Cycloheximide cs 14, Shiga inhibitor 29
Nc1nc(CSCc2ccccc2)nc(N2CCOCC2)n1	Cycloheximide cs 46, Shiga inhibitor 46 (no result: Pf growth 96h)
CC(C)CC(COCc1cccc(Cl)c1)N1CCN(C(=O)c2cccc(C(F)(F)F)c2)CCC1=O (configuration not stated)	Pf growth 96h 10.4µM, Pf growth 48h inconclusive
O=C(N/N=C1\CCCc2ccccc21)c1ccc([N+](=O)[O-])cc1	none
Cc1nn(-c2ccccc2)c2sc(C(=O)N(CC(=O)NC(C)(C)C)Cc3ccco3)cc12	Pf growth 96h inconclusive, Pf growth 48h inconclusive, Cycloheximide cs 19
CC(C)c1cc(C(C)C)c(S(=O)(=O)Nc2cccc3cccnc23)c(C(C)C)c1	none (no result: Pf growth 96h, SARS PLP yeast, Pf growth 48h, NS1 function inh)
O=C(NC1CCCC1)C1CC(c2ccc(F)cc2)=NO1 (configuration not stated)	Pf growth 96h inconclusive, Cycloheximide cs 42, Shiga inhibitor 69
C1CN(c2nc3nonc3nc2N2C[C@H]3CC[C@H]2C3)CCS1	Pf growth 96h inconclusive
O=C(CSc1ncn[nH]1)N1CCOCC1	Pf growth 96h inconclusive
COc1ccccc1CCNC(=O)C(=O)NCC1OCCN1S(=O)(=O)c1ccccc1 (configuration not stated)	SARS PLP yeast inconclusive
CC1CCN(S(=O)(=O)c2cn(CC(=O)Nc3ccc(C#N)cc3)cn2)CC1	Pf growth 96h inconclusive
O=C(Cc1ccccc1)Nc1cccc(N2CCCC2)c1	Pf growth 48h inconclusive, NS1 function inh inconclusive (no result: Pf growth 96h)
COc1ccccc1N1CCN(C(=O)c2cc3c(s2)-c2ccccc2OC3)CC1	none
CCOCCCn1c(=S)[nH]c2cc(C(=O)NCCc3ccccc3)ccc2c1=O	Pf growth 96h inconclusive
COCCN1Cc2cc(=O)n3c([nH]c4ccccc43)c2C1=N	Pf growth 96h inconclusive, Pf growth 48h inconclusive, Cycloheximide cs 22 (no result: NS1 function inh)
O=C(CNc1ccccc1)c1ccc([N+](=O)[O-])cc1	Pf growth 96h inconclusive
Cc1ccc(/C=N/n2c(C)nnc2C)o1	none
Nc1cc(-c2ccccc2)ccc1O	Pf growth 96h 12µM, SARS PLP yeast inconclusive, Pf growth 48h inconclusive, Cycloheximide cs 37, Shiga inhibitor 29
N/C(Cc1cccc2ccccc12)=N\OC(=O)c1cccs1	Pf growth 48h 13µM
COc1ccc(/C(N)=N/OC(=O)CC2CCCCC2)cc1	Cycloheximide cs 47.0, Shiga inhibitor 159.4
CCCc1cnc(NCCNCC(O)COc2ccc(Cl)c(Cl)c2)nc1 (configuration not stated)	Pf growth 96h 12µM, Pf growth 48h inconclusive
COc1cccc(OCCNC(=O)c2cccc(OC)c2)c1	none
CC(=O)c1cccc(NC(=S)NC(=O)c2ccc(Cl)cc2)c1	Cycloheximide cs 62.9, Shiga inhibitor 65.5
Cc1cccc(N2N=C(C(=O)N3Cc4ccccc4CC3C(N)=O)CCC2=O)c1 (configuration not stated)	none (no result: Pf growth 96h, Pf growth 48h, Cycloheximide cs, NS1 function inh, Shiga inhibitor)
O=C(Nc1ccc(N2CCN(C(=O)c3ccco3)CC2)cc1)c1ccccc1Br	Pf growth 48h inconclusive
CN1C/C(=C/c2ccncc2)C(=O)/C(=C/c2ccncc2)C1	Pf growth 96h inconclusive, Pf growth 48h 2.62µM, Cycloheximide cs 32.3
O=C(c1ccc(F)cc1F)N1CCCC(c2nc(-c3cccs3)no2)C1 (configuration not stated)	none
Cc1cccc(NC(=O)c2cc(S(=O)(=O)N3CCCCC3)ccc2Cl)n1	Pf growth 96h inconclusive, Pf growth 48h 9.3µM (no result: Cycloheximide cs, NS1 function inh, Shiga inhibitor)
N#CCCn1cc(C(=O)O)c(-c2cccs2)n1	none
CN(C)S(=O)(=O)c1ccc(-c2cn3ccccc3n2)cc1	Cycloheximide cs 35, Shiga inhibitor 65 (no result: Pf growth 48h)
Cc1ccc2nsnc2c1N	none
CC(=NCC1CCCO1)c1c(O)n(C)c(=O)n(C)c1=O (configuration not stated)	Pf growth 96h 15µM
COc1ccccc1NS(=O)(=O)c1cccc(C(=O)NCC2(N(C)C)CCCCC2)c1	Pf growth 96h inconclusive (no result: Cycloheximide cs, NS1 function inh, Shiga inhibitor)
CC1CCCC(C)N1C(=O)CSc1nc2ncnc(N)c2[nH]1 (configuration not stated)	Pf growth 96h 0.74µM
CCC(=O)Nc1ccc(C(=O)N/N=C/c2ccc([N+](=O)[O-])cc2)cc1	Pf growth 96h inconclusive
CCCN1Cc2cccc(C(=O)NCCc3ccccc3)c2C1=O	none
S=C(NCc1ccncc1)Nc1ccc(Br)cc1	Pf growth 48h inconclusive
Cc1ccc2[nH]c3c(Cl)ncnc3c2c1	none
CCOC(=O)C1CCN(C(=O)CSCc2nc(-c3ccc(OCC)cc3)oc2C)CC1	Pf growth 48h inconclusive, Cycloheximide cs 15.4
COc1ccccc1CNC(=O)C1CCN(S(=O)(=O)c2ccc3c(c2)NC(=O)CO3)CC1	Pf growth 96h 10.4µM
CCN(CC)S(=O)(=O)c1ccc(N/N=C/c2cc(OC)ccc2O)nc1	Pf growth 96h 8.3µM, Pf growth 48h 4.7µM
CN(C(=O)Nc1ccccc1)n1cnc2ccccc2c1=O	none
O=C(Nc1cccc2cccnc12)c1ccc(Br)o1	Cycloheximide cs 26 (no result: Pf growth 96h)
Cc1c(NC(=O)c2ccc(-c3ccc([N+](=O)[O-])cc3Cl)o2)c(=O)n(-c2ccccc2)n1C	Pf growth 96h 9.28µM
COc1ccccc1N1CCN(C(=O)COc2ccc(Cl)cc2)CC1	none
COc1cc(-c2[nH]ncc2CN2CCN(Cc3cccs3)CC2)cc(OC)c1OC	Pf growth 96h inconclusive, Pf growth 48h inconclusive
